# Test results reported in the supplement of paper PMC8728848.
# The sample as a whole holds a higher share of the strongest signals than the screen did.
# B1: SSP1 (Sclerotinia sclerotiorum), XP_001584968 (protein)
# chain: MGSSHHHHHHSSGLVPRGSHMSLLTTELACTSAPDQVLHLFFQDGQNILEARSPDGGNVWTTQDTIIAKDGDYNGSSMTCYYVDKDANFDNQPSIHLLYMNKDKQLTEKVKRMKGDNPIWEDAKVPDEVRKGPEQYSKLTSGSFNQGTGWNPNGSQWAYFSASKDGKMGIVEIRRTPKDPWHTETILEEKWGDELPGTALACVIGNGKIRVFLQHHDYSIILYENQNNTWHDRGTFIPKDKVQATTPLACTMTKDGSVHLFYVSKSNKIIHCTDGKKEEELINFFPGSKLGATSVENKITLFFRNLNPVNEVGTLENENGSWKHGTTVIPA
# Tests used:
# Test in all cases: glycan array binding signal (z-score within array); higher = stronger binding
# Conditions in all cases: glycan notation: IUPAC condensed, linker removed
# [1] = biological target: Fuc(a1-2)Gal(b1-3)[Fuc(a1-4)]GlcNAc(b1-2)Man(a1-3)[Fuc(a1-2)Gal(b1-3)[Fuc(a1-4)]GlcNAc(b1-2)Man(a1-3)]Man(b1-4)GlcNAc(b1-4)GlcNAc
# Summary of the method: (§1)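 From the Consortium for Functional Glycomics database, 3228 arrays were curated, keeping only those whose protein sequence was available. Binding is given as a within-array Z-score averaged across arrays sharing a protein sequence and across linkers. Negative Z-scores can be read as non-binding.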
# [2] = biological target: Fuc(a1-2)Gal(b1-3)[Fuc(a1-4)]GlcNAc(b1-3)[Gal(b1-4)GlcNAc(b1-6)]Gal(b1-4)Glc
# Summary of the method: as §1
# [3] = biological target: Fuc(a1-2)[Gal(a1-3)]Gal(b1-3)GlcNAc
# Summary of the method: as §1
# [4] = biological target: Fuc(a1-2)[Gal(a1-3)]Gal(b1-3)GlcNAc(b1-6)GalNAc
# Summary of the method: as §1
# [5] = biological target: Fuc(a1-2)[Gal(a1-3)]Gal(b1-4)GlcNAc(b1-6)GalNAc
# Summary of the method: as §1
# [6] = biological target: Fuc(a1-3)[Gal(b1-4)]GlcNAc(b1-3)Gal(b1-4)[Fuc(a1-3)]GlcNAc
# Summary of the method: as §1
# Gal(a1-3)Gal(b1-3)GlcNAc = biological target: Gal(a1-3)Gal(b1-3)GlcNAc
# Summary of the method: as §1
# [7] = biological target: Gal(a1-3)[Gal(a1-4)]Gal(b1-4)GlcNAc
# Summary of the method: as §1
# Gal(b1-2)Gal = biological target: Gal(b1-2)Gal
# Summary of the method: as §1
# Gal(b1-3)GalNAc = biological target: Gal(b1-3)GalNAc
# Summary of the method: as §1
# [8] = biological target: Gal(b1-3)GalNAc(a1-3)[Fuc(a1-2)]Gal(b1-4)GlcNAc
# Summary of the method: as §1
# [9] = biological target: Gal(b1-3)GlcNAc(b1-2)Man(a1-3)[Gal(b1-3)GlcNAc(b1-2)Man(a1-6)]Man(b1-4)GlcNAc(b1-4)[Fuc(a1-6)]GlcNAc
# Summary of the method: as §1
# [10] = biological target: Gal(b1-3)[Fuc(a1-4)]GlcNAc(b1-2)Man
# Summary of the method: as §1
# [11] = biological target: Gal(b1-4)GlcNAc(b1-2)[Gal(b1-4)GlcNAc(b1-6)]Man(a1-6)[GlcNAc(b1-4)][Gal(b1-4)GlcNAc(b1-2)[Gal(b1-4)GlcNAc(b1-4)]Man(a1-3)]Man(b1-4)GlcNAc(b1-4)[Fuc(a1-6)]GlcNAc
# Summary of the method: as §1
# [12] = biological target: Gal(b1-4)GlcNAc(b1-3)Gal(b1-4)GlcNAc(b1-2)Man(a1-3)[Gal(b1-4)GlcNAc(b1-3)Gal(b1-4)GlcNAc(b1-2)Man(a1-6)]Man(b1-4)GlcNAc(b1-4)GlcNAc
# Summary of the method: as §1
# [13] = biological target: Gal(b1-4)GlcNAc(b1-3)Gal(b1-4)GlcNAc(b1-3)[Gal(b1-4)GlcNAc(b1-3)Gal(b1-4)GlcNAc(b1-6)]GalNAc
# Summary of the method: as §1
# [14] = biological target: Gal(b1-4)GlcNAc(b1-6)[Gal(b1-3)]GalNAc
# Summary of the method: as §1
# Gal3S(b1-4)Glc = biological target: Gal3S(b1-4)Glc
# Summary of the method: as §1
# Gal4S6S(b1-4)GlcNAc = biological target: Gal4S6S(b1-4)GlcNAc
# Summary of the method: as §1
# GalNAc(b1-3)Gal = biological target: GalNAc(b1-3)Gal
# Summary of the method: as §1
# GalNAc(b1-4)Gal(b1-4)Glc = biological target: GalNAc(b1-4)Gal(b1-4)Glc
# Summary of the method: as §1
# GlcA(b1-3)GlcNAc = biological target: GlcA(b1-3)GlcNAc
# Summary of the method: as §1
# [15] = biological target: GlcA3S(b1-3)Gal(b1-4)GlcNAc(b1-2)Man
# Summary of the method: as §1
# [16] = biological target: GlcNAc(a1-3)Gal(b1-4)GlcNAc
# Summary of the method: as §1
# [17] = biological target: GlcNAc(a1-4)Gal(b1-4)GlcNAc(b1-3)Gal(b1-4)[Fuc(a1-3)]GlcNAc(b1-3)Gal(b1-4)[Fuc(a1-3)]GlcNAc
# Summary of the method: as §1
# [18] = biological target: GlcNAc(b1-3)Gal(b1-4)GlcNAc(b1-6)[Gal(b1-3)]GalNAc
# Summary of the method: as §1
# [19] = biological target: Man(a1-2)Man(a1-3)[Man(a1-6)]Man(a1-6)[Man(a1-2)Man(a1-3)]Man(b1-4)GlcNAc(b1-4)GlcNAc
# Summary of the method: as §1
# [20] = biological target: Man(a1-2)Man(a1-6)[Man(a1-3)]Man(a1-6)[Man(a1-2)Man(a1-2)Man(a1-3)]Man(b1-4)GlcNAc(b1-4)GlcNAc
# Summary of the method: as §1
# [21] = biological target: Man(a1-3)[Man(a1-6)]Man(a1-6)[Man(a1-3)]Man
# Summary of the method: as §1
# [22] = biological target: Neu5Ac(a2-3)Gal(b1-4)GlcNAc(b1-2)Man
# Summary of the method: as §1
# [23] = biological target: Neu5Ac(a2-3)Gal(b1-4)GlcNAc(b1-2)Man(a1-3)[Neu5Ac(a2-3)Gal(b1-4)GlcNAc(b1-2)Man(a1-6)]Man(b1-4)GlcNAc(b1-4)GlcNAc
# Summary of the method: as §1
# [24] = biological target: Neu5Ac(a2-3)Gal(b1-4)GlcNAc(b1-3)Gal(b1-4)GlcNAc
# Summary of the method: as §1
# [25] = biological target: Neu5Ac(a2-3)Gal(b1-4)[Fuc(a1-3)]GlcNAc(b1-6)[Neu5Ac(a2-3)Gal(b1-3)]GalNAc
# Summary of the method: as §1
# [26] = biological target: Neu5Ac(a2-3)Gal6S(b1-4)GlcNAc
# Summary of the method: as §1
# [27] = biological target: Neu5Ac(a2-6)Gal(b1-4)GlcNAc(b1-2)Man(a1-3)[Neu5Ac(a2-6)Gal(b1-4)GlcNAc(b1-2)Man(a1-6)]Man(b1-4)GlcNAc(b1-4)[Fuc(a1-6)]GlcNAc
# Summary of the method: as §1
# [28] = biological target: Neu5Ac(a2-6)Gal(b1-4)GlcNAc(b1-2)[Neu5Ac(a2-6)Gal(b1-4)GlcNAc(b1-4)]Man(a1-3)[GlcNAc(b1-4)][Neu5Ac(a2-6)Gal(b1-4)GlcNAc(b1-2)[Neu5Ac(a2-6)Gal(b1-4)GlcNAc(b1-6)]Man(a1-6)]Man(b1-4)GlcNAc(b1-4)GlcNAc
# Summary of the method: as §1
# [29] = biological target: Neu5Ac(a2-8)Neu5Gc(a2-3)Gal(b1-4)GlcNAc
# Summary of the method: as §1
binder,measurement,setting,value
B1,glycan array binding signal (z-score),[1],0.937
same,glycan array binding signal (z-score),[2],-0.405
same,glycan array binding signal (z-score),[3],0.084
same,glycan array binding signal (z-score),[4],7.05
same,glycan array binding signal (z-score),[5],-0.15
same,glycan array binding signal (z-score),[6],-0.07
same,glycan array binding signal (z-score),Gal(a1-3)Gal(b1-3)GlcNAc,2.88
same,glycan array binding signal (z-score),[7],2.85
same,glycan array binding signal (z-score),Gal(b1-2)Gal,0.5
same,glycan array binding signal (z-score),Gal(b1-3)GalNAc,-0.111
same,glycan array binding signal (z-score),[8],3.1
same,glycan array binding signal (z-score),[9],5.12
same,glycan array binding signal (z-score),[10],-0.358
same,glycan array binding signal (z-score),[11],0.197
same,glycan array binding signal (z-score),[12],8.48
same,glycan array binding signal (z-score),[13],-0.003
same,glycan array binding signal (z-score),[14],-0.405
same,glycan array binding signal (z-score),Gal3S(b1-4)Glc,1.38
same,glycan array binding signal (z-score),Gal4S6S(b1-4)GlcNAc,-0.291
same,glycan array binding signal (z-score),GalNAc(b1-3)Gal,2.2
same,glycan array binding signal (z-score),GalNAc(b1-4)Gal(b1-4)Glc,-0.27
same,glycan array binding signal (z-score),GlcA(b1-3)GlcNAc,0.484
same,glycan array binding signal (z-score),[15],-0.535
same,glycan array binding signal (z-score),[16],-0.477
same,glycan array binding signal (z-score),[17],2.28
same,glycan array binding signal (z-score),[18],-0.156
same,glycan array binding signal (z-score),[19],-0.017
same,glycan array binding signal (z-score),[20],-0.467
same,glycan array binding signal (z-score),[21],2.15
same,glycan array binding signal (z-score),[22],0.612
same,glycan array binding signal (z-score),[23],-0.45
same,glycan array binding signal (z-score),[24],0.123
same,glycan array binding signal (z-score),[25],1.79
same,glycan array binding signal (z-score),[26],-0.085
same,glycan array binding signal (z-score),[27],-0.364
same,glycan array binding signal (z-score),[28],0.132
same,glycan array binding signal (z-score),[29],9.08
